Here are results for 13 molecules from PubChem BioAssay.

Activity calls are given as the source filed them.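 Rule for the calls, unless noted: active = inhibition at or above 50% at 10 µM; inactive = inhibition below 50%.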

The nature of assay [1]: inhibitors of TNFa-induced NFkB p65 translocation, primary screen, imaging, HUVEC, MLSMR starter and 10KST1 sets (AID 438;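 active = inhibition above 20% together with a positive visual image hit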;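 note: compound added about 3h40 before a 20 min TNFalpha stimulation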;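 for inhibition: signal is the nuclear over cytoplasmic p65 intensity ratio per well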). The note with it: HUVEC TNFa-induced p65 nuclear translocation; cell count: measured here: nuclei count (cytotoxicity indicator), at 2.08 µM; inhibition: at 2 µM, stronger effect = higher value, 0% TNFa-plus-vehicle, 100% no-TNFa wells.
Assay [2] in a line: inhibitors of mutant huntingtin aggregation, primary screen, imaging, exon1htt(103Q)mCFP cells, high-content imaging (AID 483;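 active = visual image review flags a hit and inhibition of aggregation exceeds 20%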;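 note: compound exposure lasted 3 days before fixation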;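 for nuclei count: percent of the per-plate median nuclei count of sample wells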). The note with it: exon1htt(103Q)mCFP cell line, aggregate imaging, at 2 µM; inhibition of aggregation: stronger effect = higher value; nuclei count: measured here: cell count, toxicity.
A short description of assay [3]: inhibitors of E-selectin induction by TNFa, primary screen, imaging, HUVEC, immunofluorescence, MLSMR starter and 10KST1 sets (AID 487;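 active = visually confirmed hit in the image check and inhibition above 20%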;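 for inhibition: signal is fraction of cell area covered by stained E-selectin grains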;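 for nuclei count: 100% = median nuclei count of all wells on the same plate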). Conditions: HUVEC TNFalpha-induced E-selectin immunofluorescence imaging, at 2 µM; inhibition: stronger effect = higher value; nuclei count: measured here: cell number, toxicity.
Assay [4] concerns the target Voltage-gated potassium channel subunit beta-2 (Rattus norvegicus) (UniProt P62483). The assay is described as follows: KvBeta enzyme negative modulators, primary screen, biochemical, NADPH fluorescence (AID 622;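 active = fluorescence slope higher than the sample average by over 3 SD, cut at about -0.22 in these data, passing the limit was not always enough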;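 note: slope of raw intensity against log time taken from 70 to 1610 s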). Conditions: recombinant KvBeta, 4-cyanobenzaldehyde reduction, at 10 µM, stronger effect = higher value.
The target is the same in assay [5]. The assay is described as follows: KvBeta positive modulators, primary screen, biochemical, NADPH fluorescence (AID 623;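 active = NADPH fluorescence slope more negative than the mean of all samples by about 3 SD, 99.7% confidence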;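 note: fluorescence intensity change per second fitted from 20 to 320 s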). Conditions: Recombinant KvBeta, NADPH fluorescence decrease slope, 10 min; at 10 µM; stronger effect = lower value.
Assay [6] concerns the target Alpha-2C adrenergic receptor (Homo sapiens) (UniProt P18825). The assay is described as follows: modulators of alpha2C/GIRK thallium flux, primary screen, cell-based, HEK293 alpha2C/GIRK1/2 (AID 624;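 active = fluorescence slope after compound addition differing from the mean of all screened samples at 99.7% confidence, in either direction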;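 note: slope of fluorescence ratio to pre-addition baseline per second over 15 to 24 s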). Conditions: thallium flux BTC fluorescence, at 10 µM, actives lie on both sides.
A short description of assay [7]: inhibitors of Sendai virus-induced IRF3 signaling, primary screen, TLR/RLR signaling modifier project, cell-based, Sendai virus stimulus, luciferase, 10K MLSCN set (AID 602276).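 Note: firefly luciferase from ISG56 promoter only with Renilla not read in this screen; 0% = Sendai virus plus DMSO and 100% = medium plus DMSO without virus.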 The note with it: HEK293 RL24 IRF3 luciferase reporter, at 10 µM, stronger effect = higher value. (In a reporter assay the amount or activity of a reporter protein is the signal.)
Assay [8] can be described thus: inhibitors of poly I:C-induced TLR3 signaling, primary screen, cell-based, poly I:C stimulus, luciferase, 10K MLSCN set (AID 602277;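 active = inhibition of the reporter signal at or above 50%; inactive = inhibition below 50%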). Conditions: HEK293-TLR3 RL24 IRF3 luciferase reporter, at 10 µM, stronger effect = higher value.

Sequence of Voltage-gated potassium channel subunit beta-2 (Rattus norvegicus) (P62483 whole entry, looked up): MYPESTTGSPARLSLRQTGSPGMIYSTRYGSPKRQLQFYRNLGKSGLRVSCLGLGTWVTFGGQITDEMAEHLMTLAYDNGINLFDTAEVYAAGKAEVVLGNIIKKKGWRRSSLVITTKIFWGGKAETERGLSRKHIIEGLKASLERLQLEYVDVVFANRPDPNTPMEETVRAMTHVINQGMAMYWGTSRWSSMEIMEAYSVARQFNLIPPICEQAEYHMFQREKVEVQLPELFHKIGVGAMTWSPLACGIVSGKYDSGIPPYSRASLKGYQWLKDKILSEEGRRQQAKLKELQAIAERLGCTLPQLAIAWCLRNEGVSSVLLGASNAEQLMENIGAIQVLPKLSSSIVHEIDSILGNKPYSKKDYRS
Sequence of Alpha-2C adrenergic receptor (Homo sapiens) (P18825 whole entry, looked up): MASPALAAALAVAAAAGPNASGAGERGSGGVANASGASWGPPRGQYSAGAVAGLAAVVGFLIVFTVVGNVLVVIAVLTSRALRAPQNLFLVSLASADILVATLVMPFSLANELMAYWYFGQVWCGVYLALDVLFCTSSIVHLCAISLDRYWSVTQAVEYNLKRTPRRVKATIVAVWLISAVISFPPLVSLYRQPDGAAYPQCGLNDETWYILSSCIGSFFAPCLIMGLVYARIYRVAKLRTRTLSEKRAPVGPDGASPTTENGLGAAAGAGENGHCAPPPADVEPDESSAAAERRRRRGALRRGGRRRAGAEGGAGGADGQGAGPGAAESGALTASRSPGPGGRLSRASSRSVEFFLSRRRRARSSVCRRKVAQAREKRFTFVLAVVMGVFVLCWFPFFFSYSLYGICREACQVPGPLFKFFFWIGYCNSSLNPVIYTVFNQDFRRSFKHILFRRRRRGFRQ

Broadly, the inhibition is the relative decrease from the control value, in per cent. In the case of `COC(=O)Cn1c2ccccc2c2nc(C)sc21`, the cell count in assay [1] amounted to 350. Also, the inhibition in assay [1] is 11.4% (inactive); in assay [3] it was -59.3% (inactive); in assay [7] it was -14.8% (inactive); in assay [8], -8.31% (inactive). The inhibition of aggregation in assay [2] is -14.3% (inactive). In addition, the nuclei count is 106% in assay [2] and 125% in assay [3]. Also, the fluorescence slope in assay [4] is -0.439 (inactive). Further, the NADPH fluorescence slope in assay [5] is 7e-06 (inactive). Moreover, the slope in assay [6] is 0.00472 (inactive).
Turning to `COc1cc(C(Nc2ccc3c(c2)OCO3)C(=O)NC2CCCCC2)cc(OC)c1OC` (stereo not drawn), the cell count in assay [1] is 835. Also, the inhibition in assay [1] is -10.7% (inactive); in assay [3] it was -35.2% (inactive); in assay [7], 14.6% (inactive); in assay [8] it was 28.3% (inactive). The inhibition of aggregation in assay [2] is 12.3% (inactive). Besides, the results for the nuclei count in assay [2] and in assay [3] were 88.5% and 121%, respectively. For the same molecule, the fluorescence slope in assay [4] is -0.63 (inactive). Besides, in assay [5], the NADPH fluorescence slope was -3e-05 (inactive). Also, the slope in assay [6] was 0.00532 (inactive).
With `CC1Cc2ccccc2N1Cc1cc(=O)n2ccsc2n1` (stereo not drawn), the cell count in assay [1] amounted to 453. For the same molecule, the inhibition in assay [1] is -5.7% (inactive); in assay [3], -157% (inactive); in assay [7], 1.61% (inactive); in assay [8], 20.7% (inactive). For the same molecule, the inhibition of aggregation in assay [2] was -2.2% (inactive). Further, the nuclei count turned out to be 96.8% in assay [2] and 121% in assay [3]. In assay [4], the fluorescence slope was -0.581 (inactive). Moreover, in assay [5], the NADPH fluorescence slope is -2e-05 (inactive). Moreover, in assay [6], the slope is 0.00674 (inactive).
On to `CCOC(=O)CSC1=C(C#N)C(c2ccc(Cl)cc2)C(C(=O)OC)C(=O)N1` (stereo not drawn), for which the cell count in assay [1] came to 495. For the same molecule, the inhibition in assay [1] was 4.4% (inactive); in assay [3] it was -80% (inactive); in assay [7], 7.95% (inactive); in assay [8], 25.3% (inactive). Further, the inhibition of aggregation in assay [2] is -24.6% (inactive). Further, the nuclei count in assay [2] turned out to be 40.5%; in assay [3], 95.7%. The fluorescence slope in assay [4] is -0.394 (inactive). In assay [5], the NADPH fluorescence slope was -5.6e-05 (inactive). In assay [6], the slope was 0.00371 (inactive).
For `CCC(C)(C)n1nnnc1C(c1ccc(OC)c(OC)c1)N1CCN(c2ccccc2)CC1` (stereo not drawn), the cell count in assay [1] amounted to 252. The inhibition was 10.9% (inactive) in assay [1], 1.7% (inactive) in assay [3], 18.8% (inactive) in assay [7] and 39.6% (inactive) in assay [8]. The inhibition of aggregation in assay [2] is 0.9% (inactive). The nuclei count stood at 80.9% in assay [2] and 94.4% in assay [3]. Besides, in assay [4], the fluorescence slope was -0.473 (inactive). Further, in assay [5], the NADPH fluorescence slope is -0.000151 (inactive). Further, the slope in assay [6] is 0.0062 (inactive).
As for `COC(=O)Cn1c(=NC(=O)CSCC(=O)Nc2cc(C)on2)sc2ccccc21`, the cell count in assay [1] was 610. For the same molecule, the inhibition in assay [1] is -6.9% (inactive); in assay [3], 1.2% (inactive); in assay [7], 11.1% (inactive); in assay [8] it was 28.1% (inactive). In addition, the inhibition of aggregation in assay [2] is 2.6% (inactive). For the same molecule, the nuclei count in assay [2] is 112%; in assay [3], 111%. For the same molecule, the fluorescence slope in assay [4] is -0.417 (inactive). Besides, the NADPH fluorescence slope in assay [5] was -6.3e-05 (inactive). Also, the slope in assay [6] is 0.00506 (inactive).
For the molecule `O=C(NCCCNC1CCCCC1)c1ccc(/C=N/O)nc1`, the cell count in assay [1] came to 221. Moreover, the inhibition in assay [1] is 2% (inactive); in assay [3], -97.6% (inactive); in assay [7], 7.85% (inactive); in assay [8] it was 23% (inactive). For the same molecule, the inhibition of aggregation in assay [2] is -20.6% (inactive). The values for the nuclei count in assay [2] and in assay [3] were 67.6% and 108%, respectively. For the same molecule, the fluorescence slope in assay [4] was -0.62 (inactive). The NADPH fluorescence slope in assay [5] was -1.9e-05 (inactive). The slope in assay [6] is 0.00681 (inactive).
For `O=C(c1ccc(Br)cc1)N1CCN(S(=O)(=O)c2ccccc2)CC1`, the cell count in assay [1] was 556. Also, the inhibition is -5.1% (inactive) in assay [1], -43.3% (inactive) in assay [3], -3.58% (inactive) in assay [7] and 20% (inactive) in assay [8]. The inhibition of aggregation in assay [2] is 3.3% (inactive). Moreover, the values for the nuclei count in assay [2] and in assay [3] were 66.6% and 106%, respectively. Also, the fluorescence slope in assay [4] was -0.588 (inactive). For the same molecule, the NADPH fluorescence slope in assay [5] is -9.2e-07 (inactive). The slope in assay [6] is 0.00631 (inactive).
Regarding `Nc1[nH]nc2nc(N3CCCC3)nc(-c3ccccc3)c12`, in assay [1], the cell count was 341. For the same molecule, the inhibition was -9.5% (inactive) in assay [1], -53% (inactive) in assay [3], 11.8% (inactive) in assay [7] and 18.8% (inactive) in assay [8]. Further, in assay [2], the inhibition of aggregation was 20.6% (inactive). Besides, the nuclei count in assay [2] worked out at 60.5%; in assay [3], 117%. In addition, in assay [4], the fluorescence slope is -0.477 (inactive). Also, in assay [5], the NADPH fluorescence slope is -3.4e-05 (inactive). Moreover, the slope in assay [6] was 0.00548 (inactive).
As for `Cc1nc2sc(C(c3cccc(F)c3)N3CCC(C)CC3)c(O)n2n1` (stereo not drawn), the cell count in assay [1] amounted to 231. Moreover, the inhibition in assay [1] is -5.4% (inactive); in assay [3], 9.7% (inactive); in assay [7], 14.4% (inactive); in assay [8], 17% (inactive). For the same molecule, the inhibition of aggregation in assay [2] was -13.1% (inactive). The results for the nuclei count in assay [2] and in assay [3] were 109% and 108%, respectively. Also, the fluorescence slope in assay [4] is -0.524 (inactive). Moreover, the NADPH fluorescence slope in assay [5] was -7.2e-05 (inactive). For the same molecule, the slope in assay [6] is 0.00644 (inactive).
Turning to `Cn1nnnc1SCSc1nnnn1C`, the cell count in assay [1] was 626. For the same molecule, the inhibition in assay [1] was -16.6% (inactive); in assay [3] it was -58% (inactive); in assay [7], 0.0465% (inactive); in assay [8], -3.07% (inactive). Further, in assay [2], the inhibition of aggregation is 4.1% (inactive). For the same molecule, the nuclei count amounted to 56.1% in assay [2] and 93.3% in assay [3]. For the same molecule, in assay [4], the fluorescence slope was -0.585 (inactive). Further, the NADPH fluorescence slope in assay [5] is -4.7e-05 (inactive). In addition, in assay [6], the slope was 0.00536 (inactive).
For `O=C(NC1CCCCC1)c1nc2c(nnn2Cc2ccccc2Cl)c(=O)[nH]1`, the cell count in assay [1] came out at 584. The inhibition in assay [1] is 8.8% (inactive); in assay [3] it was 7.2% (inactive); in assay [7] it was 3.13% (inactive); in assay [8] it was 6.18% (inactive). Further, the inhibition of aggregation in assay [2] was 17.1% (inactive). The nuclei count in assay [2] worked out at 85.3%; in assay [3] it was 105%. The fluorescence slope in assay [4] was -0.525 (inactive). Further, the NADPH fluorescence slope in assay [5] is -2.9e-05 (inactive). Moreover, the slope in assay [6] is 0.0047 (inactive).
As for `Clc1ccccc1OCCCCn1ccnc1`, the cell count in assay [1] is 425. The inhibition was -0.2% (inactive) in assay [1], 14.5% (inactive) in assay [3], -3.32% (inactive) in assay [7] and 5.03% (inactive) in assay [8]. The inhibition of aggregation in assay [2] is -10.9% (inactive). Besides, the nuclei count turned out to be 97.3% in assay [2] and 106% in assay [3]. For the same molecule, in assay [4], the fluorescence slope was -0.464 (inactive). For the same molecule, the NADPH fluorescence slope in assay [5] is -5.3e-05 (inactive). Besides, the slope in assay [6] was 0.0106 (active).
